Experiment [1] concerns the target Thyrotropin-releasing hormone receptor (Homo sapiens) (UniProt P34981). The experiment can be described thus: qHTS assay to identify small molecule agonists of the thyrotropin-releasing hormone receptor (TRHR) signaling pathway (AID 1346891; calls by dose curve; note: series mostly up to about 58 µM). In a few lines:
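TRHR-expressing HEK293 cells were plated 18 h at 37 °C/5% CO2, loaded with calcium dye 2 h at 37 °C, then given compound in DMSO; fluorescence was read kinetically for 3 min at 1 s intervals.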

Experiment [2] can be described thus: Human pregnane X receptor (PXR) small molecule agonists, qHTS cell viability counter screen (AID 1346977). Note: nearly all actives have a fitted effect of over 50% in size. In outline:
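PXR-Luc HepG2 cells in medium with 5% charcoal-stripped FBS were pre-incubated 5hr, then exposed to compounds for 24hr at 37C. Viability was read in the same wells by CellTiter-Fluor fluorescence, reagent added after 23hr with a 1hr incubation.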

Experiment [3] in a line: Caspase-3/7 induction in HepG2 cells by small molecules, qHTS assay (AID 1346978). Note: nearly all actives have a fitted effect of over 15% in size. In a few lines:
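Caspase-3/7 induction was measured by Caspase-Glo 3/7 luminescence (30 min, room temperature) after a 17 hr compound exposure of wild-type HepG2 cells seeded at 2,000 per well and pre-incubated 5 hr.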

Experiment [4] can be described thus: Caspase-3/7 induction in CHO-K1 cells by small molecules, qHTS cell viability counter screen (AID 1346979). Note: nearly all actives have a fitted effect of over 35% in size. In a few lines:
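Wild-type CHO-K1 cells were seeded at 1,500 per well, rested 5hr at 37 C, then exposed to compounds in DMSO. After 16hr, CellTiter-Fluor reagent was added and fluorescence read 1hr later as the viability measure.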

The nature of experiment [5]: Caspase-3/7 induction in CHO-K1 cells by small molecules, qHTS assay (AID 1346980). Note: nearly all actives have a fitted effect of over 15% in size. In outline: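 Luminescent Caspase-Glo 3/7 read (30min, room temperature) quantified apoptosis induction. Cells were wild-type CHO-K1, treated with compound for 17hr at 37 C and 5% CO2.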
The nature of experiment [6]: Caspase-3/7 induction in HepG2 cells by small molecules, qHTS cell viability counter screen (AID 1346981). Note: series mostly up to about 92 µM; nearly all actives have a fitted effect of over 30% in size. In a few lines: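 Multiplexed with the caspase-3/7 assay: HepG2 cells, 16 hr compound treatment, CellTiter-Fluor viability detection by fluorescence.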
In experiment [7] the target is Nuclear receptor subfamily 1 group I member 2 (Homo sapiens) (UniProt O75469). The experiment can be described thus: Human pregnane X receptor (PXR) small molecule agonists, qHTS assay (AID 1346982). Note: nearly all actives have a fitted effect of over 35% in size. In outline:
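We seeded PXR-Luc HepG2 cells in assay medium containing 5% charcoal-stripped FBS, added compounds 5 hr later, incubated 24 hr, and read luminescence with ONE-Glo reagent.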

Experiment [8] has as its target Cytochrome P450 2D6 (Homo sapiens) (UniProt P10635). The experiment can be described thus: Cytochrome P450 Family 2 Subfamily D Member 6 (CYP2D6) small molecule antagonists: luciferase reporter qHTS assay (AID 1671196). Note: nearly all actives have a fitted effect of over 50% in size. Note: potency is the fitted concentration of half-maximal effect. In outline:
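Luminescence (RLU), read 20 min after detection reagent, indicated CYP2D6 conversion of proluciferin to luciferin during a 1 h NADPH-dependent reaction at room temperature.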

Experiment [9] addresses Cytochrome P450 2C19 (Homo sapiens) (UniProt P33261). The experiment can be described thus: Cytochrome P450 Family 2 Subfamily C Member 19 (CYP2C19) small molecule antagonists: luciferase reporter qHTS assay (AID 1671197). Note: nearly all actives have a fitted effect of over 65% in size. Note: potency is the fitted concentration of half-maximal effect. In outline:
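Luminescent readout of CYP2C19 activity: luciferin product detected 20 min after adding detection reagent. Before that, compound and enzyme-substrate mix preincubated 10 min at room temperature; NADPH-regenerating system started a 1 h, 37C reaction. Ketoconazole as positive control.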

In experiment [10] the target is Cytochrome P450 2C9 (Homo sapiens) (UniProt P11712). The experiment can be described thus: Cytochrome P450 Family 2 Subfamily C Member 9 (CYP2C9) small molecule antagonists: luciferase reporter qHTS assay (AID 1671198). Note: nearly all actives have a fitted effect of over 50% in size. Note: potency is the fitted concentration of half-maximal effect. In outline:
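Enzyme-substrate mix preincubated with compound 10 min at room temperature; reaction started with NADPH regeneration solution, 1 h 37C. Luminescent luciferin product read after 20 min detection reagent.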

In experiment [11] the target is Voltage-gated inwardly rectifying potassium channel KCNH2 (Homo sapiens) (UniProt Q12809). The experiment can be described thus: Human Ether-a-go-go-Related Gene (hERG) channel small molecule antagonists: fluorescence cell-based qHTS assay (AID 1671200).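 Note: hERG-expressing U2OS cells given a thallium stimulus after FluxOR II dye loading; series mostly up to about 77 µM; nearly all actives have a fitted effect of over 50% in size.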 In outline:
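U2OS cells expressing the channel were plated at 1000 cells/well, incubated overnight at 37 C, then loaded with FluxOR II thallium-sensitive dye for 1 h at room temperature in the dark, with a further 10 min at room temperature before stimulation.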

Experiment [12] concerns the target Cytochrome P450 3A4 (Homo sapiens) (UniProt P08684). The experiment can be described thus: Cytochrome P450 Family 3 Subfamily A Member 4 (CYP3A4) small molecule antagonists: luciferase reporter qHTS assay (AID 1671201). In a few lines:
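P450-Glo CYP3A4 system with proluciferin substrate; compounds preincubated 10 min RT with enzyme-substrate mix, then NADPH regeneration added for 1 h RT. Detection reagent 20 min, luminescence read as relative luminescence units.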

Experiment [13] deals with Nuclear receptor subfamily 1 group I member 2 (Rattus norvegicus) (UniProt Q9R1A7). The experiment can be described thus: Rat pregnane X receptor (rPXR) activation by small molecules, qHTS assay (AID 1346983). Note: nearly all actives have a fitted effect of over 20% in size. Conditions: rPXR luciferase reporter cells, One-Glo luminescence, 24 h; max activation: hits give high values. In a few lines:
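Luminescent readout (One-Glo luciferase, 30 min room temperature) followed 24 hr compound treatment at 37 C of rPXR cells plated 2,000 per well and preincubated 5hr; qHTS format with compounds delivered in DMSO.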

Experiment [14] deals with Nuclear receptor subfamily 1 group I member 2 (Homo sapiens) (UniProt O75469). The experiment can be described thus: CYP3A4 induction through human pregnane X receptor (PXR) by small molecules, qHTS assay (AID 1346984). Note: nearly all actives have a fitted effect of over 40% in size. In a few lines: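 qHTS, concentration-response format: HepG2 DPX-2 line, PXR/CYP3A4-luc. Exposure 24 h, 37C. Substrate Luciferin-IPA 3uM final, 3 h. Detection One-Glo, 30 min RT.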
Chain of Nuclear receptor subfamily 1 group I member 2 (Homo sapiens) (O75469 whole entry, looked up): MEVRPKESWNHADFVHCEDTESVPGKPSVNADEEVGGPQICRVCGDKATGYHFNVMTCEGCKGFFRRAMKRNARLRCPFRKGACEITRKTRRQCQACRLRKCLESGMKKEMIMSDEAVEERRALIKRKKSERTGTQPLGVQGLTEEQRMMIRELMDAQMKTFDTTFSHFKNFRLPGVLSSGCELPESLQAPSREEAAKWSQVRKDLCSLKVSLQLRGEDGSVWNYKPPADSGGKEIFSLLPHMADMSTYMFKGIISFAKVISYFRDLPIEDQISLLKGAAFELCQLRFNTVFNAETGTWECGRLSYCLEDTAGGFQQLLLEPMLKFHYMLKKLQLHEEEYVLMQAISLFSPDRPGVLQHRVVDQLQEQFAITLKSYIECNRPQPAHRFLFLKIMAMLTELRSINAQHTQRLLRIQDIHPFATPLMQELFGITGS

The target is the same in experiment [15]. The experiment can be described thus: Human pregnane X receptor (PXR) activation by small molecules, qHTS assay (AID 1346985). Note: nearly all actives have a fitted effect of over 40% in size. In a few lines: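 DPX-2 cells (HepG2 co-transfected with a PXR response element and a CYP3A4-promoter luciferase construct) were seeded at 2,000 per well, rested 5 hr at 37C, then exposed to DMSO-dissolved compounds for 24 hr. Activation was read as luciferase luminescence.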

The target in experiment [16] is Cytochrome P450 1A2 (Homo sapiens) (UniProt P05177). The experiment can be described thus: Cytochrome P450 Family 1 Subfamily A Member 2 (CYP1A2) small molecule antagonists: luciferase reporter qHTS assay (AID 1671199). Note: nearly all actives have a fitted effect of over 50% in size. Note: potency is the fitted concentration of half-maximal effect. In outline:
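CYP1A2 turnover of a luminogenic substrate was quantified after 1 h with NADPH regeneration at room temperature. Furafylline served as positive control.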

Unmarked numbers belong to inactive results. Results filed as inconclusive are left out. The source made the active and inactive calls. Unless noted, calls come from the whole dose curve; as a rule, active = well fitted curve in the direction sought with a large enough effect in the repeat runs; inconclusive = weak or mixed curves; inactive = no such curve, though single readings can be large; an effect the other way counts as inactive or inconclusive.
% is set by controls: 0 for no effect and ±100 for the full control effect.

Chain of Cytochrome P450 2C19 (Homo sapiens) (P33261 whole entry, looked up): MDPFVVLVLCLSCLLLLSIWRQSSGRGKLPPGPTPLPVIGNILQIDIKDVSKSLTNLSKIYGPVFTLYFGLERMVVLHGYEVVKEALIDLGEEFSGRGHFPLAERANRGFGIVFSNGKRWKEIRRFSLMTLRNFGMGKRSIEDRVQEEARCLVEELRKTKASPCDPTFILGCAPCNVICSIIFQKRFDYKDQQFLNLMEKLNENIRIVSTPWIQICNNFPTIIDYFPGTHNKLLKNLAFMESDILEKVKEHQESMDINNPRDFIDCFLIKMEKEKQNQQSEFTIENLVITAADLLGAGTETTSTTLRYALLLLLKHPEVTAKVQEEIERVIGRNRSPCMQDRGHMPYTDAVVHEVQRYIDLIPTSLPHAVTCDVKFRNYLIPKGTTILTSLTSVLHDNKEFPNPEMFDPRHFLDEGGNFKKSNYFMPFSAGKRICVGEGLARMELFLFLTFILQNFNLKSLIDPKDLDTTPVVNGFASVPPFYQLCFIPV
Chain of Cytochrome P450 2C9 (Homo sapiens) (P11712 whole entry, looked up): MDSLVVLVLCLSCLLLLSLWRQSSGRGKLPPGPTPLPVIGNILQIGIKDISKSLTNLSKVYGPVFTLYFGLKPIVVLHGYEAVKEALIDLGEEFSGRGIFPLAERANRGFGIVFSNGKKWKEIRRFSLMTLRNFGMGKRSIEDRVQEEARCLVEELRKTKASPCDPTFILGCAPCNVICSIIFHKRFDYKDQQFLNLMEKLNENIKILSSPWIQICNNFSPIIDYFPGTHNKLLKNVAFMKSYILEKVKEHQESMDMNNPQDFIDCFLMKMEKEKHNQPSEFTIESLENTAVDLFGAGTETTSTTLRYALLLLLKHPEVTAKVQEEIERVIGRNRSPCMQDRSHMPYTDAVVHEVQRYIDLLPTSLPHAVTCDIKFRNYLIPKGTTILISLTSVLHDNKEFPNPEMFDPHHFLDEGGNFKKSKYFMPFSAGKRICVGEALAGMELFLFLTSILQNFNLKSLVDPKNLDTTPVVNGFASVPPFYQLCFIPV
Chain of Cytochrome P450 1A2 (Homo sapiens) (P05177 whole entry, looked up): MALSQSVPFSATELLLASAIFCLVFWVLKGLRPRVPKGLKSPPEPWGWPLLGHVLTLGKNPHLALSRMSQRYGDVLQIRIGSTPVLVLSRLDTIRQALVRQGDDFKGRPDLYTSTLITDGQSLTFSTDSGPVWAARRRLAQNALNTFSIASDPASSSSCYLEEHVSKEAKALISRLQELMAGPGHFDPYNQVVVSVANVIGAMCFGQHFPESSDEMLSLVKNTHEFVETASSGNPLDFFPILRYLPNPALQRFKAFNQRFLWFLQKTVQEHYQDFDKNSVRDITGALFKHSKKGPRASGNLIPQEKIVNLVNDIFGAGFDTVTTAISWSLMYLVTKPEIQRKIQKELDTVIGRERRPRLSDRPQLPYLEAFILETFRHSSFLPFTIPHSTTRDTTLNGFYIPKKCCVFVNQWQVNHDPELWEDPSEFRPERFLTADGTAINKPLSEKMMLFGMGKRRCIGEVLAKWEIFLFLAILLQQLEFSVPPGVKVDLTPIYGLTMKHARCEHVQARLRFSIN
Chain of Cytochrome P450 3A4 (Homo sapiens) (P08684 whole entry, looked up): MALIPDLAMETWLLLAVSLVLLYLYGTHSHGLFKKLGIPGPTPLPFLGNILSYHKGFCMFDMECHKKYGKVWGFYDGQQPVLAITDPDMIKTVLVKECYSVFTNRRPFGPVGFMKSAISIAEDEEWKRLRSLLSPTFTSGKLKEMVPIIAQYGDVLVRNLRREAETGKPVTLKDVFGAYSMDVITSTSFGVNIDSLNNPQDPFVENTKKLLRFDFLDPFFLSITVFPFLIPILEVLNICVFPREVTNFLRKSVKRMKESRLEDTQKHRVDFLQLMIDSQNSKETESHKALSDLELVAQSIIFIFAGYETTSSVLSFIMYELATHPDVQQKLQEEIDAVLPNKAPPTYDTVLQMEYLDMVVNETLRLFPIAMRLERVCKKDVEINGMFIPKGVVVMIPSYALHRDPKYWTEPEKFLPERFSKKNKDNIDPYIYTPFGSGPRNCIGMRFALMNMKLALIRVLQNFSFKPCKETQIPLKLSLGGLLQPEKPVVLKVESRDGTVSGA
Chain of Thyrotropin-releasing hormone receptor (Homo sapiens) (P34981 whole entry, looked up): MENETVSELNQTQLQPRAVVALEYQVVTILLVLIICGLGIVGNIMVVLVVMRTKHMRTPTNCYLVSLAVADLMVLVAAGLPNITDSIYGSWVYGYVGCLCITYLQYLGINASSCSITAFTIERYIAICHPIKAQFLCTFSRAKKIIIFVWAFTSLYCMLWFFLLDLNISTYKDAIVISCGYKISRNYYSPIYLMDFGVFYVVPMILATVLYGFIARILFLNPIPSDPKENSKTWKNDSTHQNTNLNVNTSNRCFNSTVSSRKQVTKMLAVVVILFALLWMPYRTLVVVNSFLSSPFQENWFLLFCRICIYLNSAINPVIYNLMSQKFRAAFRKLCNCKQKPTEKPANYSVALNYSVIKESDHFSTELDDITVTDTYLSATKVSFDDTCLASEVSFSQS
Chain of Cytochrome P450 2D6 (Homo sapiens) (P10635 whole entry, looked up): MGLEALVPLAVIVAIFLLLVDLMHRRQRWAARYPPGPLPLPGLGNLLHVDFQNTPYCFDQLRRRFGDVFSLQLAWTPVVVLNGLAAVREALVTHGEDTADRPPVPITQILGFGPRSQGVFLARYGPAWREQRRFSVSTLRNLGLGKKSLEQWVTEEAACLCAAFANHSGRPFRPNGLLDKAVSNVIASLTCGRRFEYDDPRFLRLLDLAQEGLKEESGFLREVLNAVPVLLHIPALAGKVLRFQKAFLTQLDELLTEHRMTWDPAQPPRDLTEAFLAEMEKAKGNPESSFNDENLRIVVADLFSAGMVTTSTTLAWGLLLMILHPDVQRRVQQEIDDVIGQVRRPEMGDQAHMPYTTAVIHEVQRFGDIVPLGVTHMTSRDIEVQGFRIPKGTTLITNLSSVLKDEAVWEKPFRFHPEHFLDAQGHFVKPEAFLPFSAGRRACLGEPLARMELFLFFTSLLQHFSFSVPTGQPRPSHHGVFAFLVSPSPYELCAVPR
Chain of Voltage-gated inwardly rectifying potassium channel KCNH2 (Homo sapiens) (Q12809 whole entry, looked up): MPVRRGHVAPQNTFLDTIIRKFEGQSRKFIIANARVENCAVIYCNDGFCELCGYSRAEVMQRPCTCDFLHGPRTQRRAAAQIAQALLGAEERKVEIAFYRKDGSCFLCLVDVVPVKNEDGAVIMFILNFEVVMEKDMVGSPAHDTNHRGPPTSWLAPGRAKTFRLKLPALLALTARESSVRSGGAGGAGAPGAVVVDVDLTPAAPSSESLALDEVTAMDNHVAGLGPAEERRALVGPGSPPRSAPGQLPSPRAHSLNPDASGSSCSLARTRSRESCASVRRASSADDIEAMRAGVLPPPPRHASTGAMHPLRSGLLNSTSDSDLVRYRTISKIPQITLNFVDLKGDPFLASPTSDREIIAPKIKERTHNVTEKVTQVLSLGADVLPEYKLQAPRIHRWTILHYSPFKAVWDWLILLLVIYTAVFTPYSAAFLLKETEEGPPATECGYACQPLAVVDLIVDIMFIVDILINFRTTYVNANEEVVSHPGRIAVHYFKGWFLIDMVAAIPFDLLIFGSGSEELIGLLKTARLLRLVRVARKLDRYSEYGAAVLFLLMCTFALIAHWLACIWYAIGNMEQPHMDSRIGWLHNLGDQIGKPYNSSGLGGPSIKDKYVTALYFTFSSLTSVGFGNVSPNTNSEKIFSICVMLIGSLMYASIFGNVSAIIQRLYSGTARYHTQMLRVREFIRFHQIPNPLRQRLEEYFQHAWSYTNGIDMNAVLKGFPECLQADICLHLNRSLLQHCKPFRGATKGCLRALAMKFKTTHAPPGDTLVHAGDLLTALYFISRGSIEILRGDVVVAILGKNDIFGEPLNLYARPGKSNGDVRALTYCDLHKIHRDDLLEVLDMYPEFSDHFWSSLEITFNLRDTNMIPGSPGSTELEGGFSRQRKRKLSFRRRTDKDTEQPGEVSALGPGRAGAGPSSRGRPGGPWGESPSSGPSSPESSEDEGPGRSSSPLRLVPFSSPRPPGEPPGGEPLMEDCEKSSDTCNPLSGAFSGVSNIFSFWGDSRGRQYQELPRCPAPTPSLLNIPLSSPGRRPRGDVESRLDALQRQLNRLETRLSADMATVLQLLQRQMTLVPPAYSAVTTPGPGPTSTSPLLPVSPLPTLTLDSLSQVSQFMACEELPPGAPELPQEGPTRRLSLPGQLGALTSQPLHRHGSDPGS
Chain of Nuclear receptor subfamily 1 group I member 2 (Rattus norvegicus) (Q9R1A7 whole entry, looked up): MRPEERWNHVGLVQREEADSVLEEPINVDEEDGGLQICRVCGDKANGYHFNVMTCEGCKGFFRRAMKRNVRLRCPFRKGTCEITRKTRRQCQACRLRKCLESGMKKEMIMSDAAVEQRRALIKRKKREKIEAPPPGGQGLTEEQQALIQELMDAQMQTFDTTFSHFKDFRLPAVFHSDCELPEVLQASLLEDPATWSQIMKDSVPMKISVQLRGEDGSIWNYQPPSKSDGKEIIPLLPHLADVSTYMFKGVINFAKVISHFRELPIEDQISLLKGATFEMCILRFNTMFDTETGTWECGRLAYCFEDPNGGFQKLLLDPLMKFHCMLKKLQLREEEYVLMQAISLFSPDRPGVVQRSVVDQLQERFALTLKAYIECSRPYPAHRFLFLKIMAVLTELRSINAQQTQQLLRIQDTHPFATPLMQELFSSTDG

`COCc1ccc(COC)cc1`: the result in experiment [1], in [3], in [5] and in [6] was inactive. For the same compound, the Potency entry in [2], in experiment [4], in [7], in experiment [8], in [9] and in experiment [10] was “inactive” throughout. Besides, the Potency entry in [11] and in experiment [12] was “inactive” in each case.
With `COc1cc(O)cc(O)c1`, the call in experiment [1], in experiment [3], in [5] and in experiment [6] was inactive. The Potency result in experiment [2], in [4], in experiment [7], in experiment [14], in experiment [15] and in experiment [8] was “inactive” each time. The Potency entry in experiment [10] and in experiment [11] was “inactive” each time. Moreover, in experiment [13], the max activation was -1.94%. In [9], the Potency was 30.9 µM (active).
Take `C=CC(=O)OCCCCCC`: the compound was classed as inactive in experiment [1], in [3], in experiment [5] and in experiment [6]. The Potency entry in experiment [2], in experiment [4], in experiment [7], in experiment [8], in experiment [9] and in [10] was “inactive” each time. Moreover, the Potency entry in experiment [16], in [11] and in experiment [12] was “inactive” each time.
For the compound `N#CCN(CC#N)CCN(CC#N)CC#N`, the result in experiment [1], in [3], in [5] and in experiment [6] was inactive. For the same compound, the Potency entry in experiment [2], in experiment [4], in [7], in experiment [8], in [9] and in experiment [10] was “inactive” in each case. The Potency result in experiment [11] and in [12] was “inactive” throughout.
Consider `O=C1CC2(CCCC2)CC(=O)N1`, for which the call in [1], in experiment [3], in [5] and in [6] was inactive. Further, the Potency entry in experiment [2], in experiment [4], in experiment [7], in experiment [8], in [9] and in experiment [10] was “inactive” each time. Further, the Potency entry in experiment [16], in experiment [11] and in experiment [12] was “inactive” in each case.
For the compound `O=C(O)C1CCC1`, the compound was classed as inactive in [1], in [3], in [5] and in experiment [6]. The Potency entry in experiment [2], in experiment [4], in experiment [7], in [8], in experiment [9] and in [10] was “inactive” in each case. The Potency entry in experiment [16], in experiment [11] and in experiment [12] was “inactive” in each case.
As for `COc1ccc2cc(C=O)ccc2c1`, the compound was classed as inactive in experiment [1], in experiment [3], in experiment [5] and in [6]. Besides, the Potency result in [2], in experiment [4], in experiment [7], in [8], in [11] and in experiment [12] was “inactive” each time. For the same compound, the results for the Potency in experiment [9], in experiment [10] and in experiment [16] were 15.5 µM (active), 17.4 µM (active) and 13.8 µM (active), respectively.
As to `CC(C)=CC(=O)O`, the compound was classed as inactive in [1], in experiment [3], in experiment [5] and in experiment [6]. The Potency result in experiment [2], in [4], in [7], in experiment [8], in [9] and in [10] was “inactive” each time. The Potency entry in [11] and in experiment [12] was “inactive” in each case.
As for `OCCCCCCO`, the compound was classed as inactive in experiment [1], in [3], in experiment [5] and in experiment [6]. Besides, the Potency result in [2], in experiment [4], in experiment [7] and in [11] was “inactive” in each case. Further, the Potency in experiment [8] was 36 µM (active); in experiment [9] it was 12.8 µM (active); in experiment [10], 40.4 µM (active); in experiment [16], 40.4 µM (active).

The record behind these values is PubChem BioAssay (Tox21).
